According to PubChem BioAssay (EPA / NIEHS):
Several values for one entry are separate records, joined by “and”; a condition that tells them apart may be missing. Identical values can stand only once. Results filed as inconclusive are left out. Activity calls are given as the source filed them. Rule for the calls, unless noted: active = hit-call score of the fitted dose curve at least 0.9, where 1 is the maximum; inconclusive = response in the unintended direction; inactive = score below 0.9.

What was measured:
[1] = biological target: human CYP2J2, CYP2J2 (gene 1573) (UniProt P51589); experiment: NVS_ADME_hCYP2J2: NovaScreen (NVS) CYP450-related Enzyme Activity (ADME) Assay for human CYP2J2 (AID 2283106)
How it was run: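 Cell-free assay of recombinant CYP2J2 with a fluorogenic substrate, read 1 h after dosing; loss of signal versus acetonitrile. Primary screen at 10 uM in duplicate, then concentration-response up to 20 uM for chemicals passing threshold (e.g., 30% inhibition).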

[2] = biological target: human CYP4F12, CYP4F12 (gene 66002) (UniProt Q9HCS2); experiment: NVS_ADME_hCYP4F12: NovaScreen (NVS) CYP450-related Enzyme Activity (ADME) Assay for human CYP4F12 (AID 2283111)
How it was run: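 Cell-free fluorescence assay of recombinant human CYP4F12 activity on a specific substrate, read 0.5 h after dosing. Primary screen in duplicate at 10 uM, then concentration series for actives; loss of signal fitted against acetonitrile negative control.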

[3] = biological target: rat CYP2C12, Cyp2c12 (gene 25011) (UniProt P11510); experiment: NVS_ADME_rCYP2C12: NovaScreen (NVS) CYP450-related Enzyme Activity (ADME) Assay for rat CYP2C12 (AID 2283119)
How it was run: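 Cell-free recombinant rat CYP2C12 activity read by fluorescence 0.5 h after dosing; loss of signal versus acetonitrile control. Primary screen in duplicate at 10 uM; actives then run in concentration-response format.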

[4] = biological target: Androgen receptor (Homo sapiens) (UniProt P10275); experiment: ATG_AR_TRANS: Attagene TRANS-FACTORIAL HepG2 Assay for human Androgen Receptor (AR) (AID 2282973); conditions: HepG2 Attagene TRANS-FACTORIAL AR reporter transcription
How it was run: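 Readout is reporter transcript abundance, quantified by fluorescent RT-PCR products separated on capillary electrophoresis. Human HepG2 liver cells carried transiently transfected NR-Gal4 chimera plus GAL4-UAS reporter constructs and were dosed for 24 h; activity scored upward versus DMSO.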

[5] = Tanguay_ZF_120hpf_MUSC: Oregon State University Tanguay Lab 120 Hour Post-fertilization zebrafish Assay for Muscle Malformation (AID 2284401; active = hit-call score of the fitted dose curve at least 0.9, where 1 is the maximum; inactive = score below 0.9)
How it was run: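 Dechorionated Tropical 5D wild-type zebrafish embryos exposed statically from 6 to 120 hpf at 28C, one per well, in 0.64% DMSO. Muscle malformation scored present/absent by brightfield microscopy at 120 hpf, fitted against DMSO.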

[6] = biological target: human Acetylcholinesterase (AChE), ACHE (gene 43) (UniProt P22303); experiment: NVS_ENZ_hAChE: NovaScreen (NVS) Enzymatic Assay for human Acetylcholinesterase (AChE) (AID 2283129)
How it was run: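 Cell-free colorimetric enzyme-activity assay; compounds read 0.33 hour after dosing, loss of signal vs DMSO baseline. Primary screen in duplicate at 25 uM single concentration, with active compounds retested in concentration series.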

[7] = biological target: human AMP-activated Protein Kinase, alpha 1 (AMPKa1), PRKAA1 (gene 5562) (UniProt Q13131); experiment: NVS_ENZ_hAMPKa1: NovaScreen (NVS) Enzymatic Assay for human AMP-activated Protein Kinase, alpha 1 (AMPKa1) (AID 2283130)
How it was run: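 Recombinant human AMPKα1 activity was measured cell-free by fluorescent substrate conversion with electrophoretic mobility-shift separation, 1 h after dosing. Duplicate single-point screening was at 25 uM; actives (≥30% inhibition) were retested in concentration-response up to 50 uM.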

[8] = biological target: Caspase-1 (Homo sapiens) (UniProt P29466); experiment: NVS_ENZ_hCASP1: NovaScreen (NVS) Enzymatic Assay for human Caspase 1 (CASP1) (AID 2283132)
How it was run: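 Cell-free enzymatic assay with E. coli-expressed recombinant protein; fluorescence intensity read 1 hour after dosing. Single-concentration duplicate screen at 25 uM, then concentration-response up to 50 uM; activity fitted relative to DMSO, loss of signal meaning inhibition.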

[9] = biological target: human Caspase 10 (CASP10), CASP10 (gene 843) (UniProt Q92851); experiment: NVS_ENZ_hCASP10: NovaScreen (NVS) Enzymatic Assay for human Caspase 10 (CASP10) (AID 2283133)
How it was run: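 Recombinant human caspase-10 from E. coli, cell-free fluorogenic substrate assay read 1 h after dosing. Primary duplicate screen at 25 uM; hits (e.g. ≥30% inhibition) run singly in concentration-response up to 50 uM, normalised to DMSO.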

[10] = biological target: human Fibroblast Growth Factor Receptor 1 (FGFR1), FGFR1 (gene 2260) (UniProt P11362); experiment: NVS_ENZ_hFGFR1: NovaScreen (NVS) Enzymatic Assay for human Fibroblast Growth Factor Receptor 1 (FGFR1) (AID 2283159);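 note: hits lower the signal so potencies describe inhibitors of the kinase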
How it was run: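 Cell-free recombinant kinase with fluorescent substrate, product separated by electrophoretic mobility shift; read 1 hour after dosing, loss of signal relative to DMSO. Initial screen in duplicate at 25 uM, actives followed in concentration series.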

[11] = biological target: Protein deacetylase HDAC6 (Homo sapiens) (UniProt Q9UBN7); experiment: NVS_ENZ_hHDAC6: NovaScreen (NVS) Enzymatic Assay for human Histone Deacetylase 6 (HDAC6) (AID 2283164)
How it was run: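 Recombinant human HDAC6 with fluorescent substrate, 1 h; product separated from substrate by electrophoretic mobility shift. Primary screen in duplicate at 25 uM; actives retested singly in concentration-response up to 50 uM, fitted relative to DMSO.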

[12] = biological target: human Mitogen-Activated Protein Kinase 1 (MAPK 1), MAPK1 (gene 5594) (UniProt P28482); experiment: NVS_ENZ_hMAPK1: NovaScreen (NVS) Enzymatic Assay for human Mitogen-Activated Protein Kinase 1 (MAPK 1) (AID 2283175)
How it was run: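 Cell-free recombinant human MAPK1 enzymatic assay, fluorescence/electrophoretic mobility shift read at 1 h; loss of signal vs DMSO. Primary screen in duplicate at 25 uM; actives (e.g. ≥30% inhibition) run as concentration-response up to 50 uM.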

[13] = biological target: human MET Proto-Oncogene, Receptor Tyrosine Kinase (MET), MET (gene 4233) (UniProt P08581); experiment: NVS_ENZ_hMet: NovaScreen (NVS) Enzymatic Assay for human MET Proto-Oncogene, Receptor Tyrosine Kinase (MET) (AID 2283180)
How it was run: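 Cell-free MET kinase assay using recombinant protein and fluorescent substrate, with mobility-shift separation; read 1 h after dosing. Primary duplicate at 25 uM; actives in singleton concentration-response to 50 uM maximum. Signal loss versus DMSO.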

[14] = biological target: human p21 Activated Kinase 4 (PAK4), PAK4 (gene 10298) (UniProt O96013); experiment: NVS_ENZ_hPAK4: NovaScreen (NVS) Enzymatic Assay for human p21 Activated Kinase 4 (PAK4) (AID 2283189)
How it was run: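 Cell-free recombinant human PAK4 activity assay; fluorescent substrate and product separated by electrophoretic mobility shift, read 1 h after dosing. Initially tested in duplicate at 25 uM, relative to DMSO baseline.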

[15] = biological target: human Phosphatase and Tensin Homolog (PTEN), PTEN (gene 5728) (UniProt P60484); experiment: NVS_ENZ_hPTEN: NovaScreen (NVS) Enzymatic Assay for human Phosphatase and Tensin Homolog (PTEN) (AID 2283203)
How it was run: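 Cell-free recombinant human PTEN with fluorescent substrate; product separated by electrophoretic mobility shift and read by fluorescence 1 h after dosing. Primary screen in duplicate at 25 uM, actives followed in concentration series versus DMSO.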

[16] = biological target: human Protein Tyrosine Phosphatase Non-receptor Type 2 (PTPN2), PTPN2 (gene 5771) (UniProt P17706); experiment: NVS_ENZ_hPTPN2: NovaScreen (NVS) Enzymatic Assay for human Protein Tyrosine Phosphatase Non-receptor Type 2 (PTPN2) (AID 2283207)
How it was run: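 Cell-free recombinant enzyme with fluorescent substrate, product separated by electrophoretic mobility shift; read 1 h after dosing. Primary screen single concentration (25 uM) in duplicate; actives followed in concentration series; loss of signal versus DMSO.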

[17] = biological target: human Raf-1 Proto-Oncogene, serine/threonine Kinase (RAF1), RAF1 (gene 5894) (UniProt P04049); experiment: NVS_ENZ_hRAF1: NovaScreen (NVS) Enzymatic Assay for human Raf-1 Proto-Oncogene, serine/threonine Kinase (RAF1) (AID 2283216)
How it was run: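 Cell-free recombinant kinase with specific fluorescent substrate, product separated by electrophoretic mobility shift; read 1 h after dosing. Primary screen at 25 uM in duplicate; hits then run in concentration-response up to 50 uM, fitted as loss of signal versus DMSO.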

[18] = biological target: human Tyrosine Protein Kinase Receptor Tie-2 (Tie2), TEK (gene 7010) (UniProt Q02763); experiment: NVS_ENZ_hTie2: NovaScreen (NVS) Enzymatic Assay for human Tyrosine Protein Kinase Receptor Tie-2 (Tie2) (AID 2283225)
How it was run: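 Recombinant human Tie2 kinase activity was read cell-free by fluorescence with electrophoretic mobility shift, 1 hour after dosing. The screen used 25 uM in duplicate, then concentration-response up to 50 uM. Signal loss was scored against DMSO.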

[19] = biological target: rat Adenylate Cyclase, Forskolin Stimulated, Adcy5 (gene 64532) (UniProt Q04400); experiment: NVS_ENZ_rACFSKBinding: NovaScreen (NVS) Enzymatic Assay for rat Adenylate Cyclase, Forskolin Stimulated (AID 2283232)
How it was run: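 Rat forebrain membrane preparation, cell-free, read 1 h after dosing by filter-based scintillation counting. Primary screen in duplicate at 25 uM; actives (e.g. ≥30% inhibition) rerun in concentration-response up to 50 uM; fit versus DMSO.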

[20] = biological target: rat Acetylcholinesterase (AChE), Ache (gene 83817) (UniProt P37136); experiment: NVS_ENZ_rAChE: NovaScreen (NVS) Enzymatic Assay for rat Acetylcholinesterase (AChE) (AID 2283233)
How it was run: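 Rat brain membrane acetylcholinesterase activity measured colorimetrically 0.33 h after compound addition, loss of signal relative to DMSO. Primary screen in duplicate at 25 uM; actives re-run as concentration-response with 50 uM top concentration.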

[21] = biological target: rat Monoamine Oxidase, MAO-B, Peripheral (MAOBP), Maob (gene 25750) (UniProt P19643); experiment: NVS_ENZ_rMAOBP: NovaScreen (NVS) Enzymatic Assay for rat Monoamine Oxidase, MAO-B, Peripheral (MAOBP) (AID 2283242)
[22] = biological target: rat Corticotropin Releasing Factor Receptor (CRF), Crhr1 (gene 58959) (UniProt P35353); experiment: NVS_GPCR_rCRF: NovaScreen (NVS) G Protein-Coupled Receptor Assay for rat Corticotropin Releasing Factor Receptor (CRF) (AID 2283300)
How it was run: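 Rat cortical membranes used as receptor source in a radioligand competitive displacement binding assay; scintillation read 2 h after dosing. Primary screen run in duplicate at 25 uM; loss of signal versus DMSO baseline indicates binding.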

[23] = biological target: human Neonicotinoid receptor (NNR), CHRNA2 (gene 1135) (UniProt Q15822); experiment: NVS_LGIC_hNNR_NBungSens: NovaScreen (NVS) Ligand-Gated Ion Channel Assay for human Neonicotinoid receptor (NNR) (AID 2283313)
How it was run: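 Radioligand displacement on human neuroblastoma membranes, 2 h, filter-based scintillation counting. Primary screen in duplicate at 25 uM; chemicals passing threshold (e.g. 30% inhibition) run singleton concentration-response to 50 uM; loss of binding fitted versus DMSO.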

[24] = read-out: xenobiotic metabolism (CYP2C9), CYP2C9 (gene 1559); experiment: CLD_CYP2C9_6hr: CellzDirect (CLD) Gene Expression Assay for xenobiotic metabolism (CYP2C9) at 6 hours (AID 2283664)
How it was run: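 Primary human hepatocytes dosed daily with test chemicals at multiple concentrations; harvested at 6 h. CYP2C9 mRNA induction measured by qNPA chemiluminescence. Gain of signal fitted against 0.2% DMSO vehicle; cytotoxicity annotated from phase-contrast morphology.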

Measured: AC50

Chain of human Fibroblast Growth Factor Receptor 1 (FGFR1), FGFR1 (gene 2260) (P11362 whole entry, looked up): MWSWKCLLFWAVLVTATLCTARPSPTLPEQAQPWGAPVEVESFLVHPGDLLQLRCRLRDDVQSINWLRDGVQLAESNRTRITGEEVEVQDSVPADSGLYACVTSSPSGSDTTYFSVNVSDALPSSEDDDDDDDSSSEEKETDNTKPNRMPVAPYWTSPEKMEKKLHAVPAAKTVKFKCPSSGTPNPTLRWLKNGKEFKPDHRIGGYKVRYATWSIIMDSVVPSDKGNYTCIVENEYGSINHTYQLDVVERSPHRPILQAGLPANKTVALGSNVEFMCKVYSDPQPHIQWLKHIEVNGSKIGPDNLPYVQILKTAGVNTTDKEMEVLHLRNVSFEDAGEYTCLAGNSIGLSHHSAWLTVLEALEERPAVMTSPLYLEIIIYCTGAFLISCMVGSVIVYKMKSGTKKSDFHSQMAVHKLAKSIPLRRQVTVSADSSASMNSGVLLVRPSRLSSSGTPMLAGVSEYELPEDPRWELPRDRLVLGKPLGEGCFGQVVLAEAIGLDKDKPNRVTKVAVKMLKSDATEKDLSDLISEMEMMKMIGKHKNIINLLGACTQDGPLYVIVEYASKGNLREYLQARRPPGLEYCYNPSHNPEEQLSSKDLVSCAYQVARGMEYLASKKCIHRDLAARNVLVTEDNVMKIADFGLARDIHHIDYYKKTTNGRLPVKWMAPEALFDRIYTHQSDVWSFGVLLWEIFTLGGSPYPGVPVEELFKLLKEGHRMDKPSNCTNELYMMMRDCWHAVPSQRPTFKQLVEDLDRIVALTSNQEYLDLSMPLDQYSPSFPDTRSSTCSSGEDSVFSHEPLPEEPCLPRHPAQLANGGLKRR
Chain of human Phosphatase and Tensin Homolog (PTEN), PTEN (gene 5728) (P60484 whole entry, looked up): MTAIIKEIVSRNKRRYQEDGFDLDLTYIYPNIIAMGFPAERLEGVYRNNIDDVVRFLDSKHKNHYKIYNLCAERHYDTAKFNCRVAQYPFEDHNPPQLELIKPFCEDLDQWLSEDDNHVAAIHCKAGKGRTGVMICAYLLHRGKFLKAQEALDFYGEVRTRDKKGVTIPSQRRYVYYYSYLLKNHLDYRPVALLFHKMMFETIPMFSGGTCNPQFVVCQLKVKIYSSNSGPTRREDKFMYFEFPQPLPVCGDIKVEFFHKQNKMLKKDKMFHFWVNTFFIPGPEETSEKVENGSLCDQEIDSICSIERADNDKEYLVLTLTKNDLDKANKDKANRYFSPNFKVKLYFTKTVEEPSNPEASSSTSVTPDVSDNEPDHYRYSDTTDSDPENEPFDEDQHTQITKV
Chain of human AMP-activated Protein Kinase, alpha 1 (AMPKa1), PRKAA1 (gene 5562) (Q13131 whole entry, looked up): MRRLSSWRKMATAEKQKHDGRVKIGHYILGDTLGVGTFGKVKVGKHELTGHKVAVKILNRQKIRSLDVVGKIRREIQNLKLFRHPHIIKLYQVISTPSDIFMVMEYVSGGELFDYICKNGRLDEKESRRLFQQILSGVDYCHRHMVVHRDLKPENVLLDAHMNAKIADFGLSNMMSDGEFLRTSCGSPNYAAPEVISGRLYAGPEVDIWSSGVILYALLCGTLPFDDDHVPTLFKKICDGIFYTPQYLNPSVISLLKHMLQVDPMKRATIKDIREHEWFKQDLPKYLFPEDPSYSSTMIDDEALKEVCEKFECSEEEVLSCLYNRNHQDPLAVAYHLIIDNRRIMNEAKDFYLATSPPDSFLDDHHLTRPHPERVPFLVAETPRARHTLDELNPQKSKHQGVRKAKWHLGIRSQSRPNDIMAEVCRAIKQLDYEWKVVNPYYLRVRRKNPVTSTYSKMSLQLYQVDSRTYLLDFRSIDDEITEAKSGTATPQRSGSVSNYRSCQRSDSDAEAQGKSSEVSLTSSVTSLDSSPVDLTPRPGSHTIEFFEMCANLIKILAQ
Chain of human MET Proto-Oncogene, Receptor Tyrosine Kinase (MET), MET (gene 4233) (P08581 whole entry, looked up): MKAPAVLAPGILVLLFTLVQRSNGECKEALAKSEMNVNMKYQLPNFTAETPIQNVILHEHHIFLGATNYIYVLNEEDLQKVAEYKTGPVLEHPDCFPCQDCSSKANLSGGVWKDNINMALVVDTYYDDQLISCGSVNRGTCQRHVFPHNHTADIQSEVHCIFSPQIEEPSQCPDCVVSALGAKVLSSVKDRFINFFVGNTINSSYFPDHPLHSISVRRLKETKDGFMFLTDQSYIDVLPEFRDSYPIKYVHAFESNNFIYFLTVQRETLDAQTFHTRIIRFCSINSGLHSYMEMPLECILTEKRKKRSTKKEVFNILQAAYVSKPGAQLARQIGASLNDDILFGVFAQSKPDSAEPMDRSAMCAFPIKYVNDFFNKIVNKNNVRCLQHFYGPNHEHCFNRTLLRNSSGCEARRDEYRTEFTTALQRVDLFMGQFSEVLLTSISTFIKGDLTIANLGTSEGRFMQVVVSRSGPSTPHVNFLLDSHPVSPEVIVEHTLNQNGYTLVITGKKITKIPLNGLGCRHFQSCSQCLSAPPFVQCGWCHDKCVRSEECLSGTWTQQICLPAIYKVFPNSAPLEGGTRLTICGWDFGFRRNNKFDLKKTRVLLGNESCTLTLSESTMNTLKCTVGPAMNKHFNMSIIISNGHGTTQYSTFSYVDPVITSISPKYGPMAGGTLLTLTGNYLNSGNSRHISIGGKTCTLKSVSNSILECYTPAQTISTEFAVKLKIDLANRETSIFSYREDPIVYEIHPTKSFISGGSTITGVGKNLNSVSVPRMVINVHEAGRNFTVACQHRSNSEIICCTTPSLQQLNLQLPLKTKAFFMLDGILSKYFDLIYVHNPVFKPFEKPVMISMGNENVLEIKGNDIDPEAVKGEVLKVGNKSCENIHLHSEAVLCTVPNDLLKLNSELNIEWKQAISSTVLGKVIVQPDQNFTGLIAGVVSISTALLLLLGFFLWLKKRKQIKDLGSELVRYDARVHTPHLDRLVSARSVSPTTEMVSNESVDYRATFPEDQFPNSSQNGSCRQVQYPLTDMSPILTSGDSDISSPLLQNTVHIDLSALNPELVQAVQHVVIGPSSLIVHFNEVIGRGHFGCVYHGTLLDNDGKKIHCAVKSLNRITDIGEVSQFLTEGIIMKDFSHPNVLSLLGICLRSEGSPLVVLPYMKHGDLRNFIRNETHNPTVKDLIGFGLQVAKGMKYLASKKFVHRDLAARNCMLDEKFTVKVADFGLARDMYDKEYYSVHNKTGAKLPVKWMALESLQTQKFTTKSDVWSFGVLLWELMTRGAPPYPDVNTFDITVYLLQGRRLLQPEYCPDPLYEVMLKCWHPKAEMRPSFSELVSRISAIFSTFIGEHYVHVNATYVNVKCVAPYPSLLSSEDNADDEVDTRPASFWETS
Chain of human Tyrosine Protein Kinase Receptor Tie-2 (Tie2), TEK (gene 7010) (Q02763 whole entry, looked up): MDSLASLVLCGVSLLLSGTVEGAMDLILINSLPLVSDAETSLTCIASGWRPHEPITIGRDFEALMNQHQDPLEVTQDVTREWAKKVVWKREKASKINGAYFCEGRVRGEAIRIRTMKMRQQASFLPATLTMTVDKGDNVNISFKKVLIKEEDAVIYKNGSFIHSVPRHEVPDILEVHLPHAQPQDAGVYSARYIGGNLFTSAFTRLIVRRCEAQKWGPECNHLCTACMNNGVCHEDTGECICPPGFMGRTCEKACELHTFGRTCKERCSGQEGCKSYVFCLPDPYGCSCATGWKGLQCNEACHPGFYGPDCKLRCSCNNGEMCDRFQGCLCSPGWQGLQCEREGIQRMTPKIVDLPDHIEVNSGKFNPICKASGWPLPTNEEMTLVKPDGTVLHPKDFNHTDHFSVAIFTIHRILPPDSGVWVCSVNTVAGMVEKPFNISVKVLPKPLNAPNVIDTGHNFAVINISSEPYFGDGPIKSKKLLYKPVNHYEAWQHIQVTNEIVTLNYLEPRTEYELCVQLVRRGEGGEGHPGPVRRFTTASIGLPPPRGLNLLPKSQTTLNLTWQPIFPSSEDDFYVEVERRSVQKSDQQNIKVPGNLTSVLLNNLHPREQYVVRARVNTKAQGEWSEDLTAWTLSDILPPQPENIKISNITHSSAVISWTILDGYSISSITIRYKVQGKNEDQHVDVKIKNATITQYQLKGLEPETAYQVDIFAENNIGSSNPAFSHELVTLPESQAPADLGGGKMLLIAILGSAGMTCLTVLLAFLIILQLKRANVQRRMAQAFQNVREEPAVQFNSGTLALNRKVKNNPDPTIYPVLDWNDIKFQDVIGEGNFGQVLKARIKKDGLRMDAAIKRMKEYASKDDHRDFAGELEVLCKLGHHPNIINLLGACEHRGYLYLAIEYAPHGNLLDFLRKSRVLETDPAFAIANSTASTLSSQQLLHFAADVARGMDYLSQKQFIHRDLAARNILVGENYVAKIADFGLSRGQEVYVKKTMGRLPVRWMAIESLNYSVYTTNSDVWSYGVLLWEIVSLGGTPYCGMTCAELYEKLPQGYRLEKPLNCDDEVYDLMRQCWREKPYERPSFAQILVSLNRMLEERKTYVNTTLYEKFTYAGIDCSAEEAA
Chain of Caspase-1 (Homo sapiens) (P29466 whole entry, looked up): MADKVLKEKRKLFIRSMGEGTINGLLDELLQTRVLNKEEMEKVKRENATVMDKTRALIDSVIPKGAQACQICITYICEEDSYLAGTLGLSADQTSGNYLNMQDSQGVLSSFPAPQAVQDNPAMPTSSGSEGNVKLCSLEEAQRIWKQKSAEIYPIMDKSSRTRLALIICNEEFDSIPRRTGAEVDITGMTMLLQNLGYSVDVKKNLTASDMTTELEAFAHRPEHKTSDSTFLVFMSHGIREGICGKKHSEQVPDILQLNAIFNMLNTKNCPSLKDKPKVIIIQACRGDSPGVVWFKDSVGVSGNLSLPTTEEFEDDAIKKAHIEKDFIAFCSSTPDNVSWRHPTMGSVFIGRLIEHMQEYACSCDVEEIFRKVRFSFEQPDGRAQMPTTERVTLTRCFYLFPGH
Chain of human Mitogen-Activated Protein Kinase 1 (MAPK 1), MAPK1 (gene 5594) (P28482 whole entry, looked up): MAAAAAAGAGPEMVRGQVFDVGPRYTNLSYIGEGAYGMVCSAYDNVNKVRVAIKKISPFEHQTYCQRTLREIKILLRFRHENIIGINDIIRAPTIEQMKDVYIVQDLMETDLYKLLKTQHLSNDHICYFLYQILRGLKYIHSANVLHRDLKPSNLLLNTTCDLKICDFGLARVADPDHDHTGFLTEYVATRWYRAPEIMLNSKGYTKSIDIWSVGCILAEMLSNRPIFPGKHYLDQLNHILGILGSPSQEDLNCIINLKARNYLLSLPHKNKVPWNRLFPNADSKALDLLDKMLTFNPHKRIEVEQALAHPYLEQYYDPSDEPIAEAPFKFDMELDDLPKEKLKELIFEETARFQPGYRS

C[C@]12CC[C@@H]3c4ccc(O)cc4CC[C@H]3[C@@H]1CC[C@@H]2O
inactive: [1] | [2] | [3]

FC(F)(F)C(F)(F)C(F)(F)C(F)(F)C(F)(F)C(F)(F)C(F)(F)I
inactive: [4] | [5]

S=C(S)NCCNC(=S)S.[Mn+2].[S-]C([S-])=NCCN=C([S-])[S-].[Zn+2]
active: [7] 1.87 µM and 1.32 µM and 2.26 µM | [10] 9.75 µM and 926 nM and 5.66 µM | [11] 233 nM and 815 nM | [12] 7.49 µM and 1.15 µM | [13] 11 µM and 4.32 µM and 18.9 µM | [14] 5.61 µM and 263 nM | [15] 3.14 µM and 80.5 nM and 274 nM | [16] 898 nM and 519 nM | [18] 9.01 µM and 2.11 µM and 12.8 µM | [22] 25 µM
inactive: [2] | [6] | [8] | [9] | [17] | [19] | [20] | [21] | [23] | [24]
